# DT40 TDP1 no CPT = qHTS for Inhibitors of human tyrosyl-DNA phosphodiesterase 1 (TDP1): qHTS in cells in absence of CPT; DT40 Tdp1-/- hTDP1 cells, no CPT, ATP luminescence, 48 h; Potency, µM (series often up to 46.2 µM), for inactives: top-dose activity change, negative = growth inhibition, hits mostly inhibitors; hit rate 15% among 420,000; AID 686978, 2013; note: nearly all actives have a fitted effect of over 55% in size
#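 Cells were dispensed at 400 per well, compounds added by pin tool, plates incubated ≥48 hr at 37 °C, then CellTiter-Glo added for 30 min at room temperature before luminescence reading. Line: DT40 Tdp1-/- complemented with hTDP1; camptothecin omitted.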
# TDP1 inh = TDP1 (human) enzyme inhibition. Q9NUW8. Potency, µM (titrated, usually from 130 µM), for the others: top-dose activity change, negative = inhibition, usual class: inhibitors. hit rate 0.28% among 350,000. recombinant TDP1, AlphaScreen DNA substrate cleavage. AID 485290; note: nearly all actives have a fitted effect of over 40% in size
#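 Steps: enzyme plus compound, 15 min RT; add biotin/phosphotyrosine-FITC oligonucleotide (15 nM final), react 5 min; add donor/acceptor beads (10 ug/ml final), 10 min; read AlphaScreen. Tdp1 at 1 nM final.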
# RORgamma inh = blocks mouse ROR gamma transcriptional activity; P51450; Drosophila S2 Gal4-RORgamma UAS-luciferase reporter, 20 h; Potency, µM (titrated, usually from 53.6 µM), for inactives: at the top dose activity change, negative = inhibition, usual class: inhibitors; hit rate 5.4% among 310,000; note: nearly all actives have a fitted effect of over 60% in size
# Target sequence (P51450 whole entry, looked up, the tested form may be a part): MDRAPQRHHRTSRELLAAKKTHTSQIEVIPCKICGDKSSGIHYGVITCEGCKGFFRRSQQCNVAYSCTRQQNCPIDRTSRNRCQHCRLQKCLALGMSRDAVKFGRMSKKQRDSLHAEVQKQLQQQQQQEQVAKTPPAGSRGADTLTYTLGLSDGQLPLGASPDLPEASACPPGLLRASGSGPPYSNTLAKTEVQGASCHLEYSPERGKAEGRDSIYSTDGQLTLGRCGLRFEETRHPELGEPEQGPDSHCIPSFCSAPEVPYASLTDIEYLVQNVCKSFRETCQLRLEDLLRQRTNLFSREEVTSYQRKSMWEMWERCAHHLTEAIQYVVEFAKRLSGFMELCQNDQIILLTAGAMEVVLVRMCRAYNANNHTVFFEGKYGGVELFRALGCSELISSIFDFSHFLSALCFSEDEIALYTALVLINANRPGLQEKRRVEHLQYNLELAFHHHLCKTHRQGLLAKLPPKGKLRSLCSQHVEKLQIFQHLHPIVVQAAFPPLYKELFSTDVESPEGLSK
#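 Compounds are pin-transferred onto Drosophila Schneider cells expressing a copper-inducible Gal4–ROR gamma transactivation domain fusion. After 1 hr, copper sulfate is added to 700 uM final; luciferase is read 20 hr later.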
# VP16 counter = counter-screen for ROR gamma inhibitors: Gal4-VP16 reporter | Drosophila S2 Gal4-VP16 UAS-luciferase, luminescence, 20 h | Potency, µM (doses to about 53.6 µM), for inactives: at the top dose activity, negative = inhibition, most hits filed as inhibitors | hit rate 3.5% among 310,000;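 note: Gal4-VP16 expression switched on by copper sulfate through the metallothionein promoter; nearly all actives have a fitted effect of over 50% in size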
# TDP1 cell CPT = growth inhibition of DT40 Tdp1-/-;hTDP1 cells with camptothecin (screen for TDP1 inhibitors). chicken DT40 Tdp1-/-;hTDP1 cells + 20 nM CPT, ATP luminescence, 48 h. Potency, µM (titrated, usually from 46.2 µM), for the others: top-dose activity change, negative = growth inhibition, usual class: inhibitors. hit rate 12% among 420,000; note: nearly all actives have a fitted effect of over 55% in size
#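 Chicken DT40 Tdp1-/- cells complemented with human TDP1, 400 cells/well, exposed to compounds plus 20 nM camptothecin for at least 48 h at 37 C; viability read as ATP content by CellTiter-Glo luminescence.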
# * = called active by the depositor; ? = inconclusive; . = no result shown; [ ] = dose if it differs, or a comment. The list is not random: actives were taken first. Their share in the collection is about 19%. Calls come from the whole dose curve; as a rule, active = well fitted curve in the direction sought with a large enough effect; inconclusive = small, poorly fitted or top-dose-only effect, or another doubt; inactive = no such curve, though single readings can be large; an effect the other way counts as inactive or inconclusive. % is set by controls: 0 for no effect and ±100 for the full control effect; potency is the fitted concentration of half-maximal effect.
SMILES,DT40 TDP1 no CPT,TDP1 inh,RORgamma inh,VP16 counter,TDP1 cell CPT
CC(=O)Nc1nc(-c2ccc(-c3ccccc3)cc2)cs1,-8%,.,.,.,-22%
O=C(CSCc1ccc(Cl)cc1Cl)Nc1nccs1,2%,8%,?,1%,-7%
CC(NC(=O)C(C)N1CCN(S(=O)(=O)c2ccccc2)CC1)c1ccccc1 (stereo not given),-16%,0%[56.1 µM],.,.,-15%
CC(=O)Nc1cccc(-c2cn3ccccc3n2)c1,9%,3%,3%,-20%,24%
COc1ccc(C(=O)N2CC(=O)N(CCc3ccccc3)C(=O)C2)cc1OC,-9%,2%,26%,-1%,-7%
CC(=O)c1cnn(-c2cc(Oc3ccccc3C)ncn2)c1C,?,4%,42%,17%,?
COc1ccnc2c1c(=O)n(Cc1ccc(F)cc1)c(=O)n2C,5%,3%,6%,-12%,-16%
Cn1c(Cl)c(C(=O)Nc2ccc(Cl)cc2)c2ccccc21,16µM*,2%,8%,3%,?
Cc1ccc(/C=C2\SC(=S)N(CC3CCCO3)C2=O)o1 (stereo not given),?,11%,13µM*,?,?
CC(=O)/C=C/c1ccccc1Oc1c(F)c(F)nc(F)c1F,26µM*,.,?,27%,?
O=C(NCCN1CCC(n2c(=O)[nH]c3ccccc32)CC1)C(c1ccccc1)c1ccccc1,16µM*,.,.,.,16µM*
COc1cccc(Nc2nc(-c3sc(N)nc3C)cs2)c1,?,11%,-16%,12%,23µM*
Cc1ccc(S(=O)(=O)C(C#N)c2nc3ccccc3nc2N2CC(C)OC(C)C2)cc1C (stereo not given),15µM*,7%,?,-22%,?
CC(C)c1onc(C(=O)Nc2ccc3c(c2)OCO3)c1[N+](=O)[O-],18µM*,.,19%,?,?
O=C(NNC(=O)c1ccc([N+](=O)[O-])cc1)c1ccc(Br)cc1,-25%,.,-11%,-14%,-47%
Cc1ccc(S(=O)(=O)N2CCC(=O)N(CCOCc3cccc(C(F)(F)F)c3)CC2)cc1,?,0%,?,-4%,15µM*
Cc1c(-c2ccccc2)c(=O)oc2c(CN3CCOCC3)c(O)ccc12,?,0%,.,.,?
Cc1nn(CCc2n[nH]c(=S)n2C2CCCCC2)c(C)c1Br,-16%,5%,5.6µM*,?,-1%
C[C@@H]1O[C@@H](OC[C@H]2O[C@@H](Oc3c(-c4ccc(OCCO)c(OCCO)c4)oc4cc(OCCO)cc(O)c4c3=O)[C@H](O)[C@@H](O)[C@@H]2O)[C@H](O)[C@H](O)[C@H]1O,0%,.,.,.,-25%
CC(C)(C)C1CCc2nc(NC(=O)COc3ccccc3[N+](=O)[O-])sc2C1 (stereo not given),?,-3%,.,.,16µM*
Cc1ccc(NC(=O)N2CCC(C(N)=O)CC2)cc1,-5%,2%,-3%,-4%,3%
O=C(CN1CCN(c2ccccc2O)CC1)Nc1ccccc1C(=O)NCCc1ccccc1,16µM*,-3%[56.1 µM],.,.,23µM*
COc1cc(O)c(C(CCN2CCN(c3ccccc3)CC2)c2ccc3c(c2)OCO3)c(OC)c1 (stereo not given),16µM*,23%,-19%,-4%,23µM*
Cc1ccc2nc(-c3ccccn3)cc(C(=O)NC(C)C(C)(C)C)c2c1 (stereo not given),?,5%,-34%,-1%,?
CCOC(=O)c1cc(C(=O)c2cccs2)n2ccc(C(C)=O)cc12,23µM*,4%,-2%,3%,?
SMILES,DT40 TDP1 no CPT,TDP1 inh,RORgamma inh,VP16 counter,TDP1 cell CPT
COc1c(/C=N/NC(N)=S)c(C)nn1-c1ccccc1,?,7%,7.1µM*,?,?
COc1ccc(-c2nc3nc(N)nn3cc2C)cc1F,0%,-3%,8%,-13%,-19%
COc1ccc(NC(=O)N(Cc2cc3cc(C)ccc3[nH]c2=O)CC2CCCO2)cc1 (stereo not given),?,2%,1%,0%,18µM*
COCCN(Cc1nc2ccccc2c(=O)[nH]1)C(=O)c1cccc(S(=O)(=O)N2CCCC2)c1,-4%,2%,.,.,?
COc1ccc(N(CC(O)CN2C(=O)NC(C)(C)C2=O)S(=O)(=O)c2ccccc2)cc1 (stereo not given),-8%,4%,-5%,3%,-12%
Cc1ccc(C2=NN(C(=O)CN3C(=O)c4ccccc4S3(=O)=O)C(c3ccco3)C2)cc1 (stereo not given),?,7%,25%,5%,13µM*
Cc1cccc(C(=O)NCC(=O)NC2CCN(Cc3ccccc3)CC2)c1,-21%,.,.,.,2%
Cc1ccc(C=Cc2ccccn2)cc1,?,.,.,.,-17%
O=C(Nc1ccc(F)cc1)c1nc(SCc2ccccc2F)ncc1Cl,-11%,-5%,.,.,0%
Cc1cccc(-n2cnc3cc(C(=O)NC4CCCCCC4)ccc32)c1,4.6µM*,10%,.,.,3.3µM*
COc1ccc(CCNC(=O)C2CC(c3ccc(C(F)(F)F)cc3)=NO2)cc1 (stereo not given),15µM*,1%,27%,-4%,?
NC(c1csc(NC(=O)c2cccc(OC(F)(F)F)c2)n1)c1ccccc1Cl (stereo not given),5.8µM*,.,.,.,4.1µM*
c1ccc(Cc2nc(-c3ccccn3)no2)cc1,0%,-8%,-7%,-22%,0%
COc1ccc(S(=O)(=O)N2CCCOC2CNC(=O)C(=O)NCCc2ccco2)cc1C (stereo not given),7.3µM*,6%,-40%,-5%,5.8µM*
COc1ccc(S(=O)(=O)N(C)C[C@H]2Oc3ccc(NC(=O)Nc4ccc5c(c4)OCO5)cc3CC(=O)N([C@@H](C)CO)C[C@@H]2C)cc1,?,4%,.,.,?
CCN(CC)S(=O)(=O)c1cc(OC)ccc1N=Nc1ccc(O)c2ncccc12,?,.,1.3µM*,1.3µM*,7.3µM*
COc1ccc(COc2cc(-c3cccc(OC)c3)nc3ccc(NC(=O)c4ccc(C)cc4)cc23)cc1,13µM*,11%,-20%[40.7 µM],-8%[40.7 µM],?
Cc1cc([N+](=O)[O-])ccc1NC(=O)CCC(=O)N1CCCCC1,1%,2%[56.1 µM],-4%,3%,-5%
C=CCNS(=O)(=O)c1ccc(N2C(=O)c3ccccc3C2=O)cc1,0%,-5%,26%,-3%,-6%
CC(=O)c1cc(C#N)c(SCC(=O)OC(C)(C)C)nc1C,?,1%,17%,-11%,21µM*
CCOc1ccc(-c2[nH]ncc2-c2csc(C)n2)c(O)c1,-28%,-5%,?,?,-24%
Cc1ccc(-n2[nH]c(=O)c(-c3ccccn3)c2C)cc1,1%,0%,1.3µM*,2.8µM*,-1%
Cc1ccccc1/[N+]([O-])=C/c1cccs1,1%,0%,-3%,-19%,1%
CN(C)c1ccc(/C=C/c2nc3ccccc3s2)c(Cl)c1,14µM*,.,.,.,?
CCCn1c(C(C)Nc2nc(-c3ccc(C)cc3)cs2)nc2cc(Cl)c(Cl)cc21 (stereo not given),-36%,.,11µM*,-8%,?

# Screening data: PubChem BioAssay, National Center for Advancing Translational Sciences (NCATS)
